“And” between values parts separate entries of the source, which are not always exact repeats. Equal entries are not always repeated. Inconclusive results are not listed. The source made the active and inactive calls. Unless noted, calls follow the shape of the dose curve; as a rule, active = well fitted cell-killing curve with a large enough effect; inconclusive = small, poorly fitted or top-dose-only effect; inactive = flat fitted curve, though single readings scatter.

Assay [1] is described as follows: Cell Viability - LYMP2-002 (AID 977).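 Also: series mostly up to about 92 µM; plate controls were DMSO only for no effect and 92 µM tetraoctylammonium bromide for full effect.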 Put shortly:
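Luminescent ATP readout (CellTiter-Glo, 30 min room temperature) after 24 h compound exposure at 37 C of a human lymphoblastoid line, 2500 cells/well. AC50 values derived by standard Hill fitting of qHTS concentration-response data.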

Assay [2] in a line: Cell Viability - LYMP2-006 (AID 978). Also: series mostly up to about 92 µM; % is scaled to controls: 0 for no effect and ±100 for the full control effect; nearly all actives have a fitted effect of over 60% in size. The gist of the method:
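Concentration-dependent loss of intracellular ATP in a human lymphoblastoid line after 24 hr treatment at 37 C was measured by CellTiter-Glo luminescence, with AC50 values obtained from standard Hill-equation modelling.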

Assay [3] in a line: Cell Viability - LYMP2-007 (AID 979).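 Also: cells exposed to compound for 24 h before reading; 0% = DMSO only and the negative end = 92 µM tetraoctylammonium bromide; nearly all actives have a fitted effect of over 60% in size.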 The gist of the method: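 Human lymphoblastoid LYMP2-007 cells (2500/well) preincubated 5 h at 37 C, then treated 24 h at 37 C in complete medium. Viability by CellTiter-Glo ATP luminescence after 30 min at room temperature; AC50 from Hill fits.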
Assay [4] is described as follows: Cell Viability - LYMP2-008 (AID 980). Also: % is scaled to controls: 0 for no effect and ±100 for the full control effect; nearly all actives have a fitted effect of over 60% in size. Put shortly:
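LYMP2-008 lymphoblastoid cells (2500/well) plated 5 h, then treated 24 h at 37 C in complete medium. Viability read as intracellular ATP by CellTiter-Glo luminescence after 30 min at room temperature; AC50 from Hill fits.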

Assay [5] can be described thus: Cell Viability - LYMP2-010 (AID 981). Also: % is scaled to controls: 0 for no effect and ±100 for the full control effect; nearly all actives have a fitted effect of over 55% in size. The gist of the method:
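Human lymphoblastoid LYMP2-010 cells (2500/well) treated 24 h at 37 C in complete medium; viability read as intracellular ATP by CellTiter-Glo luminescence. AC50 from Hill fits of concentration-response data; tetraoctylammonium bromide positive control.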

The nature of assay [6]: Cell Viability - LYMP2-012 (AID 982).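 Also: cellular ATP by luciferase luminescence where a drop means cytotoxicity; cells exposed to compound for one day before reading; 0% = DMSO only and full loss = 92 µM tetraoctylammonium bromide; nearly all actives have a fitted effect of over 55% in size.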
A short description of assay [7]: Cell Viability - LYMP2-014 (AID 983).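 Also: series mostly up to about 92 µM; plate controls were DMSO only for no effect and 92 µM tetraoctylammonium bromide for full effect; nearly all actives have a fitted effect of over 50% in size.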 Put shortly: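 LYMP2-014 human lymphoblastoid cells, 2500/well, treated 24 h at 37 C in complete medium; viability by CellTiter-Glo ATP luminescence after 30 min at room temperature. AC50 from Hill fits of qHTS concentration-response; tetraoctylammonium bromide positive control.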
A short description of assay [8]: Cell Viability - LYMP2-016 (AID 984). Also: % is scaled to controls: 0 for no effect and ±100 for the full control effect; nearly all actives have a fitted effect of over 55% in size. Put shortly:
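Acute toxicity in a Coriell human lymphoblastoid line is scored as loss of intracellular ATP over 24 h of treatment in complete medium. CellTiter-Glo signal is fitted across concentrations with the Hill equation to give AC50.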

A short description of assay [9]: Cell Viability - LYMP2-018 (AID 985).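 Also: compound exposure lasted 24 hr at 37 °C; plate controls were DMSO only for no effect and tetraoctylammonium bromide at 92 µM for full effect; nearly all actives have a fitted effect of over 50% in size.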 Put shortly: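 Human lymphoblastoid LYMP2-018 cells, 2500/well, settled 5 hr at 37 C then exposed to compound 24 hr at 37 C; intracellular ATP measured by CellTiter-Glo luminescence. AC50 from Hill-equation concentration-response fits.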
The nature of assay [10]: Cell Viability - LYMP2-020 (AID 986).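 Also: series mostly up to about 92 µM; plate controls were DMSO only for no effect and tetraoctylammonium bromide at 92 µM for full effect; nearly all actives have a fitted effect of over 55% in size.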 The gist of the method: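 Human lymphoblastoid LYMP2-020 cells (2500/well) preincubated 5 h at 37 C, then treated 24 h at 37 C. Viability measured as intracellular ATP by CellTiter-Glo luminescence after 30 min at room temperature; AC50 from Hill fits.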
Assay [11] is described as follows: Cell Viability - LYMP2-022 (AID 987). The gist of the method:
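LYMP2-022 lymphoblastoid cells (2500/well, complete medium) were treated with compounds for 24 hours at 37 C; intracellular ATP was then read by CellTiter-Glo luminescence after 30 min at room temperature. AC50 values were derived from Hill-equation fits.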

Assay [12] can be described thus: Cell Viability - LYMP2-024 (AID 988).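 Also: plate controls were DMSO only for no effect and 92 µM tetraoctylammonium bromide for full effect; nearly all actives have a fitted effect of over 60% in size.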 The gist of the method: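 Human lymphoblastoid LYMP2-024 cells (2500/well) rested 5 hr, then treated with compound for 24 hr at 37 C in complete medium. Viability was measured as intracellular ATP by CellTiter-Glo luminescence. AC50 values came from Hill-equation fits.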
A short description of assay [13]: Cell Viability - LYMP2-026 (AID 989). Also: % is scaled to controls: 0 for no effect and ±100 for the full control effect; nearly all actives have a fitted effect of over 50% in size. The gist of the method:
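Human lymphoblastoid LYMP2-026 cells, 2500/well, exposed to compound 24 h at 37 C in complete medium. Viability as intracellular ATP by CellTiter-Glo luminescence; AC50 from Hill fits of qHTS concentration-response.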

Assay [14] in a line: Cell Viability - LYMP1-002 - Assay at 24 hr (AID 993). Also: % is scaled to controls: 0 for no effect and ±100 for the full control effect. The gist of the method:
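Human lymphoblastoid LYMP1-002 cells (2500/well) treated 24 h at 37 °C; viability as intracellular ATP by CellTiter-Glo luminescence. Tetraoctylammonium bromide as positive control; AC50 from Hill-equation fits of qHTS concentration-response.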

Assay [15] is described as follows: Cell Viability - LYMP1-002 - Assay at 40 hr (AID 994). Put shortly: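 LYMP1-002 human lymphoblastoid cells (2500/well, complete medium) were treated with compounds for 40 hr at 37 C. Intracellular ATP was measured by CellTiter-Glo luminescence, and AC50 values came from Hill-equation fits of concentration-response data; tetraoctylammonium bromide was the positive control.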

Assay [16] concerns the target Estrogen receptor (Homo sapiens) (UniProt P03372). The assay is described as follows: qHTS assay for small molecule antagonists of estrogen receptor alpha signaling (AID 588513; active = well fitted curve in the direction sought with a large enough effect in the signal ratio, with a control signal flat, not every such curve was filed as active; the % refers to the signal ratio; also: % is scaled to controls: 0 for no effect and ±100 for the full control effect). The gist of the method:
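Cells were plated at 5000/well and incubated 4 h at 37 C. Compounds were added as 1:2 dilution series, duplicates. 17-beta-estradiol (0.5nM final) was added for 18 h before CCF4 detection.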

Assay [17] shares this target. The assay can be described thus: qHTS assay for small molecule agonists of estrogen receptor alpha signaling (AID 588514; calls by dose curve;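 also: 0% = vehicle only and 100% = reference agonist; nearly all actives have a fitted effect of over 70% in size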). The gist of the method:
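ER-alpha-UAS-bla GripTite HEK293 cells, 5000/well in 2% charcoal/dextran-stripped FBS medium, treated with compound titrations 18 h at 37 C. CCF4 beta-lactamase read by fluorescence after 2 h RT; normalised to 20 nM 17-beta-estradiol (100%) and DMSO (0%), Hill fit for EC50 and efficacy.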

The target of assay [18] is Bile acid receptor (Homo sapiens) (UniProt Q96RI1). The assay is described as follows: qHTS assay for small molecule antagonists of farnesoid X receptor signaling (AID 588526; calls by dose curve; also: % is scaled to controls: 0 for no effect and ±100 for the full control effect). Put shortly:
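Concentration-response titrations were fitted to the Hill equation for half-maximal inhibition and maximal response, with data normalised to 50 uM chenodeoxycholic acid and DMSO control wells. Cells: FXR-UAS-bla HEK293T, dialyzed FBS.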

Assay [19] shares this target. The assay is described as follows: qHTS assay for small molecule agonists of farnesoid X receptor signaling (AID 588527; calls by dose curve;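 also: series mostly up to about 77 µM; 0% = vehicle basal and 100% = reference agonist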). Conditions: HEK293T FXR-UAS-bla, beta-lactamase ratio, 16 h; stronger effect = higher value. The gist of the method:
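Agonist-mode beta-lactamase reporter in GeneBLAzer FXR-UAS-bla HEK293T cells, titration up to 92 uM, 16 h exposure at 37 C, CCF4 fluorescence. Response scaled to DMSO (0%) and 100 uM chenodeoxycholic acid (100%), then Hill-fitted for EC50 and efficacy.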

The target in assay [20] is Glucocorticoid receptor (Homo sapiens) (UniProt P04150). The assay can be described thus: qHTS assay for small molecule agonists of glucocorticoid receptor signaling (AID 588532; active = well fitted curve in the direction sought with a large enough effect in the signal ratio, with a control signal flat; the % refers to the signal ratio;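 also: 100% = dexamethasone at 0.1 µM and 0% = DMSO only wells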). Conditions: HeLa MMTV-bla, beta-lactamase ratio, agonist, 18 h; stronger effect = higher value; percent of dexamethasone control, DMSO zero. The gist of the method: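 Stimulation of a glucocorticoid response element-driven beta-lactamase gene was measured in HeLa cells. Responses were scaled between DMSO basal and 0.1 uM dexamethasone, then fitted for half-maximal stimulation.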

The target is the same in assay [21]. The assay can be described thus: qHTS assay for small molecule antagonists of glucocorticoid receptor signaling (AID 588533; active = well fitted inhibition curve with a large enough effect in the signal ratio, with a control signal flat, not every such curve was filed as active; the % refers to the signal ratio;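 also: cells stimulated with 2 nM dexamethasone as agonist; % is scaled to controls: 0 for no effect and ±100 for the full control effect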). The gist of the method:
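Antagonist-mode qHTS: compound titrations added to GRE-bla HeLa cells, then dexamethasone 2 nM final; 18 h, 37 C. CCF4 FRET fluorescence normalized to dexamethasone and DMSO; IC50 from Hill fit.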

The target in assay [22] is Peroxisome proliferator-activated receptor delta (Homo sapiens) (UniProt Q03181). The assay is described as follows: qHTS assay for small molecule agonists of peroxisome proliferator-activated receptor delta signaling (AID 588534; calls by dose curve;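 also: 0% = DMSO basal wells and 100% = positive control agonist at 10 µM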). The gist of the method: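 Cells carrying a PPAR-delta beta-lactamase reporter were treated with compounds for 18 h at 37 °C in agonist mode. CCF4 fluorescence was read after 2 h; EC50 and efficacy from Hill fits.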

Assay [23] is described as follows: qHTS assay for small molecule antagonists of peroxisome proliferator-activated receptor delta signaling (AID 588535; active = well fitted inhibition curve with a large enough effect in the signal ratio, with a control signal flat, not every such curve was filed as active; the % refers to the signal ratio;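 as to max response: cells co-treated with a PPAR-delta agonist as stimulator during compound exposure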). Conditions: HEK293T PPARd-UAS-bla, beta-lactamase FRET ratio, 18 h; 460 nm channel. The gist of the method: (§1)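 Reporter: UAS-bla under PPAR-delta response element, HEK293T host. Medium: 2% charcoal/dextran FBS. Dosing: titration, 18 hrs, 37 C. Detection: CCF4, 2 hrs RT, 405 ex/460 and 530 em.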

In assay [24] the target is Peroxisome proliferator-activated receptor delta (Homo sapiens) (UniProt Q03181). Described as above. Put shortly:
as §1

Estrogen receptor (Homo sapiens), sequence (P03372 whole entry, looked up): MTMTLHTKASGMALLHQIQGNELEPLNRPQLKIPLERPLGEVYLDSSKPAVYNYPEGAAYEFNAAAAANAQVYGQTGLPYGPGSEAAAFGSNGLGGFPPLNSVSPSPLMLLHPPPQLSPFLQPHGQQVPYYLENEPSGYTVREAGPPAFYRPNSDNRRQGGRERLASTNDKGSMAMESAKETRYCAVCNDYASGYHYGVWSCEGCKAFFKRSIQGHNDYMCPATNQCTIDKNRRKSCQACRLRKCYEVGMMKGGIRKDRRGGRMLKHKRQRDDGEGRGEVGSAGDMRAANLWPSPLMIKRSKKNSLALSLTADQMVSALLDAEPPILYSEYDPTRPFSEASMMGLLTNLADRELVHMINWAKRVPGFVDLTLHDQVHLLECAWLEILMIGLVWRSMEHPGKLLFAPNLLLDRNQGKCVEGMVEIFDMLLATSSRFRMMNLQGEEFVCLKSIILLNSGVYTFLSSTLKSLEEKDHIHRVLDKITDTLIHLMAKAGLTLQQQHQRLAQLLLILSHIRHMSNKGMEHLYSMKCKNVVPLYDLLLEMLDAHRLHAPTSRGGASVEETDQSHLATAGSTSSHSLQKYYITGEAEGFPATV
Glucocorticoid receptor (Homo sapiens), sequence (P04150 whole entry, looked up): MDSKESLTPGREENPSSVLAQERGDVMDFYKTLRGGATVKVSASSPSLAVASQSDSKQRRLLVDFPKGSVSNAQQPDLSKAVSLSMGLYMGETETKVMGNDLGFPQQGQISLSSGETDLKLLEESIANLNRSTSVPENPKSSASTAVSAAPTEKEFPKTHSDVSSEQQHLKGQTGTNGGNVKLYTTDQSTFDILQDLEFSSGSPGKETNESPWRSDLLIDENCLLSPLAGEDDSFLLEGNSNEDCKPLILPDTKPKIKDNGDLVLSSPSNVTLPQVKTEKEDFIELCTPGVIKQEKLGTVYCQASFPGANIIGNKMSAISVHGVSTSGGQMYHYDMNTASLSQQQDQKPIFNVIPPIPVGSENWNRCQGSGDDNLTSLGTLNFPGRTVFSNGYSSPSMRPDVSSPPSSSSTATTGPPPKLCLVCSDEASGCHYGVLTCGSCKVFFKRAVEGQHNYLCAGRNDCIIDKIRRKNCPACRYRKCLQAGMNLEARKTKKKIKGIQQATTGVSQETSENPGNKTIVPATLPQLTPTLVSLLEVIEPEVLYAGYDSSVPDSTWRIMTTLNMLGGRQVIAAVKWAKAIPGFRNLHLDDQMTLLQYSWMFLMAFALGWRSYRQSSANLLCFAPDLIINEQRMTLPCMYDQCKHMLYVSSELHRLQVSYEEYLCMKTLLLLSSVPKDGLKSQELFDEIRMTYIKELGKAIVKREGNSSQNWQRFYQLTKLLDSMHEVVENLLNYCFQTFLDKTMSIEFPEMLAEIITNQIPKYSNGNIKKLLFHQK
Bile acid receptor (Homo sapiens), sequence (Q96RI1 whole entry, looked up): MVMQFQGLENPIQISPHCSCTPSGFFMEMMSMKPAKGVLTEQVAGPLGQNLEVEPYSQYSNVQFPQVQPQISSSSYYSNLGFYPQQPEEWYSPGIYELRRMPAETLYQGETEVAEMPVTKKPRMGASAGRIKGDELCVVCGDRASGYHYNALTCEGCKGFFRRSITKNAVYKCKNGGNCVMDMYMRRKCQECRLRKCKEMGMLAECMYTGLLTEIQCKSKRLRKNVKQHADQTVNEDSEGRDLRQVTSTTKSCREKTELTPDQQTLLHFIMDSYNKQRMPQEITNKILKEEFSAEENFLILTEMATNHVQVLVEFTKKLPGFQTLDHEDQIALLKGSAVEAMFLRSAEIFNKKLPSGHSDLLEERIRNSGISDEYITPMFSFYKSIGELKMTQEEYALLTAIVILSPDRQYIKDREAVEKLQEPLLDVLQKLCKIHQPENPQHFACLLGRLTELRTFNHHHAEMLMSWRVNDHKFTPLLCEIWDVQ
Peroxisome proliferator-activated receptor delta (Homo sapiens), sequence (Q03181 whole entry, looked up): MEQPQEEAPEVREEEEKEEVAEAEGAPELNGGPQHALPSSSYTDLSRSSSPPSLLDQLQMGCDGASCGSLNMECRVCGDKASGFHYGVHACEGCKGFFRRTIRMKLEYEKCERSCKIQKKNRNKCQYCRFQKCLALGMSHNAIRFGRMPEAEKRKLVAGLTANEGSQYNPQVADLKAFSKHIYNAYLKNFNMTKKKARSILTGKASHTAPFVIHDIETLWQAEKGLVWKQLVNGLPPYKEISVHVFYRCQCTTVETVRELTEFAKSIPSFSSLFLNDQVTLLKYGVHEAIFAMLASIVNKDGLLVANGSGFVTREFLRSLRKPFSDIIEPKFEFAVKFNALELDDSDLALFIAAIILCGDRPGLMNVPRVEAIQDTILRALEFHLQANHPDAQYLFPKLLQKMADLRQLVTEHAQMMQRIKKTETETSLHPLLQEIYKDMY

Regarding `Oc1ccc(Cl)cc1Cl`, the Potency entry in assay [1], in assay [2], in assay [3], in assay [4], in assay [5] and in assay [6] was “inactive” each time. The Potency result in assay [7], in assay [8], in [9], in assay [10], in assay [11] and in assay [12] was “inactive” in each case. For the same compound, the Potency result in assay [13], in assay [14], in [15], in assay [16], in [17] and in assay [21] was “inactive” throughout. The Potency result in [24] is “inactive”. Moreover, the compound was called inactive in assay [18] and in assay [22]. The activation in assay [19] was -2.46% (inactive) and -2.63% (inactive); in [20] it was -5.35% (inactive) and -2.01% (inactive). Moreover, the max response in assay [23] was found to be 0.988%.

The values above are taken from PubChem BioAssay (NCATS).
